The text below walks through data of PubChem BioAssay (NCI).

The panel holds about 83,000 compounds, 20% with a hit somewhere; the sample as a whole holds those more often.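 48-hour exposure, single concentration, 96-well plates; percent growth endpoint where 0 means no net growth. Active: below 10.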 Values without a mark were called inactive. The source made the active and inactive calls.

Some test systems named below: SR leukemia; RPMI-8226 leukemia; OVCAR-8 ovarian; OVCAR-5 ovarian; OVCAR-4 ovarian; SK-OV-3 ovarian; OVCAR-3 ovarian; HS 578T breast; NCI/ADR-RES ovarian; T-47D breast; BT-549 breast; MDA-MB-435 melanoma; SW-620 colon; MCF7 breast; HCT-116 colon; HCC-2998 colon; KM12 colon; IGROV1 ovarian.
What all share (test): NCI-60 one-dose screen, 48 h (100 = growth as untreated, 0 = no growth, -100 = all killed)
Common to all, as to conditions: 10 µM unless noted

On to `Cn1ccnc1C(=O)/C=C/c1ccc(CNC(=O)c2c(F)c(F)c(F)c(F)c2F)cc1`, for which the growth in the test with SR leukemia is 12.8%; in the test on RPMI-8226 leukemia it was 9.9% (active); with OVCAR-8 ovarian, 90.1%; in the test on OVCAR-5 ovarian, 94.9%; in the test on OVCAR-4 ovarian, 95.4%; with SK-OV-3 ovarian, 105%. The growth with OVCAR-3 ovarian is 14.8%; with HS 578T breast, 86.9%; in the test on NCI/ADR-RES ovarian, 49.1%; in the test with T-47D breast it was 41.4%; in the test on BT-549 breast, 74.1%; with MDA-MB-435 melanoma, 64.7%. Besides, the growth was 38.2% in the test on SW-620 colon; 19.4% with MCF7 breast; 4.78% (active) with HCT-116 colon; 90.7% in the test on HCC-2998 colon; 23.2% with KM12 colon.

`O=C(NCc1ncc[nH]1)c1ccc(-c2nc3ccc4[nH]ncc4c3c3c2CCCC3)cc1`: the growth was -52.6% (active) in the test on SR leukemia; 45% in the test with RPMI-8226 leukemia; 16.1% in the test with OVCAR-8 ovarian; 62.1% with OVCAR-5 ovarian; 14.5% with OVCAR-4 ovarian; -16.8% (active) in the test on SK-OV-3 ovarian. The growth in the test on OVCAR-3 ovarian is 3.38% (active); in the test on HS 578T breast it was -12.8% (active); in the test with NCI/ADR-RES ovarian, 90.2%; with T-47D breast, -3.92% (active); in the test on BT-549 breast it was 0.679% (active); in the test on MDA-MB-435 melanoma, 14.6%. In addition, the growth with SW-620 colon was 5.4% (active); in the test on MCF7 breast it was 1.62% (active); in the test on HCT-116 colon, -4.57% (active); with HCC-2998 colon it was 12.8%; with KM12 colon it was 4.99% (active).

As to `CCOc1ccc(C(=O)Nc2ncc(Cc3ccc(F)cc3)s2)cc1`, the growth in the test on SR leukemia was 19.6%; with RPMI-8226 leukemia, 25.5%; in the test with OVCAR-8 ovarian, 22.1%; in the test with OVCAR-5 ovarian, 34.1%; in the test on OVCAR-4 ovarian, 54.1%; in the test with SK-OV-3 ovarian, 36.2%. The growth is 40% with IGROV1 ovarian; 1.23% (active) in the test with HS 578T breast; 18.2% in the test on NCI/ADR-RES ovarian; 57.1% in the test on BT-549 breast; -16.1% (active) in the test on MDA-MB-435 melanoma; 26.1% in the test with SW-620 colon. Moreover, the growth was 19.1% with MCF7 breast, 13.2% in the test with HCT-116 colon, 15.5% in the test with HCC-2998 colon and 16.7% in the test with KM12 colon.

With `COc1ccccc1C(=O)Nc1cccc2c1C(=O)C(=O)C=C2`, the growth is 58.2% in the test on SR leukemia; 88.3% with RPMI-8226 leukemia; 102% in the test on OVCAR-8 ovarian; 114% in the test on OVCAR-5 ovarian; 74.8% in the test on OVCAR-4 ovarian; 114% in the test with SK-OV-3 ovarian. The growth with OVCAR-3 ovarian is 13.1%; with HS 578T breast it was 102%; in the test with NCI/ADR-RES ovarian it was 113%; with T-47D breast, 98.8%; in the test on BT-549 breast, 96.3%; in the test on MDA-MB-435 melanoma, 96.8%. Further, the growth with SW-620 colon is 94.2%; in the test on MCF7 breast, 81%; with HCT-116 colon it was 99%; with HCC-2998 colon it was 122%; in the test on KM12 colon, 99.3%.

As to `COc1ccc([C@@H]2[C@@H](O)C(=O)N2c2cc(OC)c(OC)c(OC)c2)cc1F`, the growth with SR leukemia was 8.72% (active); in the test with RPMI-8226 leukemia, 21.5%; in the test with OVCAR-8 ovarian, -5.69% (active); in the test on OVCAR-5 ovarian, 31.5%; in the test with OVCAR-4 ovarian it was 63.2%; in the test with SK-OV-3 ovarian, 28.3%. For the same compound, the growth with HS 578T breast was -2.79% (active); in the test with NCI/ADR-RES ovarian, -6.67% (active); in the test on T-47D breast it was 68%; with BT-549 breast it was -18.5% (active); in the test with MDA-MB-435 melanoma, -12% (active); in the test on SW-620 colon, 22.5%. The growth in the test on MCF7 breast is 9.59% (active); in the test on HCT-116 colon, 2.32% (active); in the test with HCC-2998 colon, 5.15% (active); in the test on KM12 colon, 6.09% (active).

As for `CNC(=O)c1cc(Oc2ccc3nc(NC(=O)c4ccc(N5CCOCC5)c(C(F)(F)F)c4)sc3c2)ccn1`, the growth is 53.2% in the test with SR leukemia; 47.5% with RPMI-8226 leukemia; 56.2% with OVCAR-8 ovarian; 99% in the test on OVCAR-5 ovarian; 61.5% in the test with OVCAR-4 ovarian; 102% in the test on SK-OV-3 ovarian. For the same compound, the growth in the test with HS 578T breast is 69.6%; with NCI/ADR-RES ovarian, 70%; in the test with T-47D breast, 86.1%; in the test with BT-549 breast, 94%; with MDA-MB-435 melanoma, 88.4%; in the test with SW-620 colon, 114%. Moreover, the growth with MCF7 breast is 70%; in the test with HCT-116 colon, 60.2%; with HCC-2998 colon, 96.3%; in the test with KM12 colon, 56.7%.

`COc1ccc(NCc2cn(-c3ccc(C(=O)O)cc3)nc2-c2cc(C(F)(F)F)cc(C(F)(F)F)c2)cc1`: the growth was 112% with SR leukemia; 67.2% in the test with RPMI-8226 leukemia; 109% with OVCAR-8 ovarian; 104% in the test on OVCAR-5 ovarian; 100% in the test with OVCAR-4 ovarian; 99.6% in the test on SK-OV-3 ovarian. For the same compound, the growth in the test with OVCAR-3 ovarian was 101%; with HS 578T breast, 81.5%; in the test with NCI/ADR-RES ovarian it was 96.8%; with T-47D breast it was 76.6%; in the test on BT-549 breast, 110%; with MDA-MB-435 melanoma, 101%. The growth in the test with SW-620 colon is 102%; in the test with MCF7 breast it was 90.9%; in the test with HCT-116 colon, 95.2%; in the test on HCC-2998 colon, 104%; with KM12 colon it was 99.8%.

With `C#CCOC(=O)[C@@H]1CCCN1CC#C`, the growth was 95.5% with SR leukemia; 71% with RPMI-8226 leukemia; 90.4% in the test with OVCAR-8 ovarian; 103% in the test with OVCAR-5 ovarian; 91.9% with OVCAR-4 ovarian; 97.6% with SK-OV-3 ovarian. Moreover, the growth in the test on OVCAR-3 ovarian is 87.3%; in the test on HS 578T breast, 74.8%; in the test with NCI/ADR-RES ovarian, 85.7%; with T-47D breast, 92.6%; with BT-549 breast it was 95.2%; in the test with MDA-MB-435 melanoma, 90.9%. The growth in the test with SW-620 colon is 96.7%; with MCF7 breast, 74.9%; in the test with HCT-116 colon it was 81.6%; with HCC-2998 colon it was 96.7%; in the test on KM12 colon, 91.5%.

`COc1ccccc1NC1=C(Cl)C(=O)c2nc(C)ccc2C1=O`: the growth with SR leukemia is -27.9% (active); in the test on RPMI-8226 leukemia it was -30.4% (active); with OVCAR-8 ovarian, 9.87% (active); in the test with OVCAR-5 ovarian it was 78.9%; with OVCAR-4 ovarian, -98.2% (active); with SK-OV-3 ovarian, 88.3%. In addition, the growth is -83.5% (active) with IGROV1 ovarian; 72.1% with HS 578T breast; 7.08% (active) with NCI/ADR-RES ovarian; -44.7% (active) in the test on T-47D breast; -86% (active) with MDA-MB-435 melanoma; -63.1% (active) in the test with SW-620 colon. Also, the growth in the test with MCF7 breast is -60.4% (active); in the test with HCT-116 colon, -80.6% (active); in the test with HCC-2998 colon, 58.9%; in the test with KM12 colon, 69.4%.
